Screening data (PubChem)
NPSR antagonist = qHTS Assay for Antagonists of the Neuropeptide S Receptor: cAMP Signal Transduction; 1% of 220,000 active; Q6W5P4; AID 1461, 2008; Potency, µM (top dose mostly 38.3 µM), for the others: at the highest dose activity change, negative = inhibition, actives largely listed as inhibitors; CHO-NPSR cells, cAMP TR-FRET, antagonist mode; also: potency is read from the fitted curve at half-maximal effect; nearly all actives have a fitted effect of over 50% in size
HPGD block = qHTS Assay for Inhibitors of HPGD (15-Hydroxyprostaglandin Dehydrogenase); 15-hydroxyprostaglandin dehydrogenase [NAD(+)] (Homo sapiens), P15428; purified HPGD, NADH fluorescence kinetic, PGE2 substrate; Potency, µM, for the others: at the top dose activity change, negative = inhibition, most hits filed as inhibitors; 4.3% of 150,000 active; active = well fitted inhibition curve with a large enough effect, not every such curve was filed as active; inconclusive = small, poorly fitted or top-dose-only effect, or another doubt; inactive = no such curve, though single readings can be large or run the other way; also: potency is read from the fitted curve at half-maximal effect
Target sequence (P15428 whole entry, looked up): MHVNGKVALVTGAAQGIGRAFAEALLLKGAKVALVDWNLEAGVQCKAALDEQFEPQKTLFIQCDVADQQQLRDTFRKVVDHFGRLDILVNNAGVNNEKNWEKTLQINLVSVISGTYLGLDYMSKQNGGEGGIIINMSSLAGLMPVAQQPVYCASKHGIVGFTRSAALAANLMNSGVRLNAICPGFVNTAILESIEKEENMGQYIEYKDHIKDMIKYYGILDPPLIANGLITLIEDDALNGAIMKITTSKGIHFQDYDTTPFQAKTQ
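20 nM HPGD preincubated 15 min at room temperature with compound in 50 mM Tris-HCl pH 8, 0.01% Tween 20. Started with 1 mM NAD+ and 30 uM prostaglandin E2; NADH fluorescence (360/450 nm) read 5 times over 30-s intervals, last minus first.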
ALDH1A1 inh = qHTS Assay for Inhibitors of Aldehyde Dehydrogenase 1 (ALDH1A1) | 7.3% of 220,000 active | Purified ALDH1A1, NADH fluorescence, propionaldehyde substrate | AID 1030, 2008 | Potency, µM (titrated, usually from 75.3 µM), without a hit: top-dose activity, negative = inhibition, most hits filed as inhibitors | Aldehyde dehydrogenase 1A1 (Homo sapiens), P00352; active = well fitted inhibition curve with a large enough effect, not every such curve was filed as active; inconclusive = small, poorly fitted or top-dose-only effect, or another doubt; inactive = no such curve, though single readings can be large or run the other way;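 also: potency is read from the fitted curve at half-maximal effect; plate controls were no enzyme wells and a reference inhibitor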
Target sequence (P00352 whole entry, looked up): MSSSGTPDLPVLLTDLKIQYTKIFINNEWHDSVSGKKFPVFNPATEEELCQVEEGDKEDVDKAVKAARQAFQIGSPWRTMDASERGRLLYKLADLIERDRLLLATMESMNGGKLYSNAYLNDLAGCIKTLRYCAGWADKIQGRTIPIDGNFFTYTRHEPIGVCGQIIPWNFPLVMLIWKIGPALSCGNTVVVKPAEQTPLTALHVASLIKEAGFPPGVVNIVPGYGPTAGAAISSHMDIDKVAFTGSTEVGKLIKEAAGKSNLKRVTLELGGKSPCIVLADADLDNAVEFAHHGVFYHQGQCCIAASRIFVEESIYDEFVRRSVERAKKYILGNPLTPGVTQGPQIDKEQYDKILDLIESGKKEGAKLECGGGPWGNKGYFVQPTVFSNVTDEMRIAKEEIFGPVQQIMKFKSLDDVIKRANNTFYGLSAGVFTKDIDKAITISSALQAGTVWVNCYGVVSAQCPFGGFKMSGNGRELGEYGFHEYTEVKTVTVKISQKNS
IMPase cell inh = qHTS Assay for Identifying the Cell-Membrane Permeable IMPase Inhibitors | Inositol monophosphatase 1 (Rattus norvegicus), P97697 | CHO-M1 cells, IP1 accumulation, HTRF TR-FRET ratio | inhibition (IP1 accumulation), % at 46.1 µM | 120,000 tested, under 10 active | AID 901, 2007; active = well fitted curve in the direction sought with a large enough effect in the signal ratio, not every such curve was filed as active; inconclusive = small, poorly fitted or top-dose-only effect, or a change in a side signal; inactive = no such curve, though single readings can be large or run the other way; the % refers to the signal ratio;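 also: cells stimulated with carbachol in lithium chloride buffer; plate controls were DMSO basal wells for no effect and reference inhibitor wells for full effect; higher means more IMPase inhibition seen as more IP1 and lower FRET ratio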
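Seeded CHO-M1 cells were dosed with compound at up to 46 uM, stimulated with carbachol for 30 min, then lysed in IP-One detection reagents. Higher IP1 lowers the TR-FRET signal.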
IMPase Li inh = qHTS Assay for Identifying the Cell-Membrane Permeable IMPase Inhibitors: Potentiation with Lithium | CHO-M1 cells, IP1 TR-FRET (IP-One), carbachol + lithium | Potency, µM (titrated, usually from 59.4 µM), for the others: at the top dose activity, negative = IMPase inhibition, actives largely listed as inhibitors | 0.35% of 210,000 active;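 also: IP1 builds up when IMPase is blocked and the TR-FRET signal falls; potency is read from the fitted curve at half-maximal effect; plate controls were basal vehicle for no effect and high inhibitor control for full effect; nearly all actives have a fitted effect of over 50% in size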
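Concentration–response in CHO-M1 cells, lithium-potentiated; 30 min at 37C. IP1 detected by competitive TR-FRET after 10 min lysis at RT. Hill-fitted AC50.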
12-hLO inh = qHTS Assay for Inhibitors of 12-hLO (12-human lipoxygenase). Polyunsaturated fatty acid lipoxygenase ALOX12 (Homo sapiens), P18054. purified 12-hLO, xylenol orange hydroperoxide absorbance. Potency, µM (doses to about 57.1 µM), without a hit: at the top dose activity change, negative = inhibition, actives largely listed as inhibitors. 0.12% of 150,000 active; also: potency is read from the fitted curve at half-maximal effect; nearly all actives have a fitted effect of over 55% in size
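Purified human 12hLO (150 nM final) was preincubated with compounds for 15 min at room temperature in 25 mM Hepes pH 7.0, 0.01% Triton X-100, then reacted with 40 uM arachidonic acid for 30 min. Hydroperoxide was detected with ferrous iron/xylenol orange.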
Active calls of the source: *; ? = inconclusive; / = no result shown; [ ] = another dose, or the depositor's remark. A selection: hits, their analogues and other compounds. The true share with any hit is near 8.9%. Unless noted, calls follow the shape of the dose curve; as a rule, active = well fitted curve in the direction sought with a large enough effect; inconclusive = small, poorly fitted or top-dose-only effect, or another doubt; inactive = no such curve, though single readings can be large; an effect the other way counts as inactive or inconclusive. Unless noted, % is scaled to controls: 0 for no effect and ±100 for the full control effect.

SMILES	NPSR antagonist	HPGD block	ALDH1A1 inh	IMPase cell inh	IMPase Li inh	12-hLO inh
C=CCn1c(Cc2nc3ccccc3[nH]2)n[nH]c1=S	-7%[46.1 µM]	?	?	4	17%[38.3 µM]	-5%
Cc1ccccc1Cn1cc(NC(=O)c2cc(-c3cccs3)on2)cn1	-9%[46.1 µM]	?	?	-3	?	-1%
Cc1ccc(NC(=O)CSc2nnc(CNC(=O)C34CC5CC(CC(C5)C3)C4)n2-c2ccc(F)cc2)cc1	-11%	-9%	8%	?	-5%	-2%
Cc1ccccc1NC(=O)c1c(C)nn(-c2ccccc2)c1Cl	-5%	28µM*	?	/	-4%	-4%
COc1cccc(NC(=O)CCNS(=O)(=O)c2cccc3nsnc23)c1	3%	/	5%	/	-3%	/
C=CSc1sc(Cl)c(N(C)C)c1[N+](=O)[O-]	-1%	/	7.9µM*	/	18%	/
CCCCCCn1c(CN2CCN(C(=O)c3ccco3)CC2)nc2c1c(=O)n(C)c(=O)n2C	-23%[46.1 µM]	-17%	1.3µM*	?	7%	9%
COc1ccc(S(=O)(=O)N2N=C(c3ccc(NS(C)(=O)=O)cc3)CC2c2ccco2)cc1 (configuration not stated)	-47%	/	22µM*	/	5%	/
CSCSC1=C(C#N)C(c2ccccc2Cl)C(C(C)=O)=C(C)N1 (configuration not stated)	-13%[46.1 µM]	?	25µM*	7	6%[38.3 µM]	-8%
CCN(CC)C(=S)Nc1ccc(Cl)c(Cl)c1	4%	1%	7%	/	-4%	-4%
COc1cccc(/C=N/n2c(-c3cccs3)n[nH]c2=S)c1	-16%[46.1 µM]	2.2µM*	?	-7	-7%[38.3 µM]	-21%
CN(C)c1ccc(-c2ccc3ncnc(N(C)C)c3c2)cc1	/	/	?	/	5%	/
COc1ccc(CCNC(=O)c2cc(C(C)C)on2)cc1OC	-4%[46.1 µM]	-6%	-1%	4	21%[38.3 µM]	-4%
O=C(O)/C=C/C(=O)Nc1ccc(NC(=O)c2ccccc2)c(Cl)c1	8%	/	2.2µM*	/	0%	/
O=C(CN1C(=O)NC2(CCCCCCC2)C1=O)NCc1ccc2c(c1)OCO2	-3%[46.1 µM]	32µM*	-1%	6	5%[38.3 µM]	-1%
COc1cc(NC(=O)CN(C)S(=O)(=O)c2ccc3c(c2)CCC(=O)N3)cc(OC)c1	-6%[46.1 µM]	-1%	-10%	-2	-6%[38.3 µM]	4%
Cn1c2ccccc2c2nn(-c3ccccc3)c(=O)cc21	-14%[46.1 µM]	-16%	13µM*	1	-3%[38.3 µM]	-7%
CCOC(=O)CN1C(=O)C(O)(CC(=O)c2cccc(OC)c2)c2ccccc21 (configuration not stated)	4%[46.1 µM]	0%	0.28µM*	-9	-8%[38.3 µM]	0%
CCN(CC)c1ccc(-n2c(C)cc(C=O)c2C)cc1	-16%[46.1 µM]	2%	10µM*	-3	23%[38.3 µM]	-19%
O=C(NCc1cccs1)Nc1cccs1	8%[46.1 µM]	?	18µM*	0	8%[38.3 µM]	-18%
O=S(=O)(c1cccc(S(=O)(=O)N2CCOCC2)c1)N1CCCCC1	4%[46.1 µM]	8%	-10%	-1	11%[38.3 µM]	3%
CCCCc1ccc(NC(=O)COCC)cc1	-10%[46.1 µM]	10µM*	14µM*	5	13%[38.3 µM]	4%
O=C(Nc1ccc(O)c2c(=O)cc(-c3ccccc3Cl)oc12)c1ccccc1Cl	-21%	-2%	12%	/	9%	3%[0.00818 µM]
CC12CCCc3c(O)cc(=O)n(c31)-c1ccccc12 (configuration not stated)	10%	-9%	-2%	/	-19%	0%
COc1ccc(/C=N/n2cnc3c([nH]c4ccccc43)c2=O)cc1COc1ccccn1	-32%	/	-4%	/	0%	/
SMILES	NPSR antagonist	HPGD block	ALDH1A1 inh	IMPase cell inh	IMPase Li inh	12-hLO inh
N#CC1=C2SCN(Cc3ccco3)CN2C(=O)CC1c1c(F)cccc1Cl (configuration not stated)	-9%[46.1 µM]	18µM*	8.9µM*	-7	-5%[38.3 µM]	-7%
CC1=NOC(=O)/C1=C\c1ccc(-c2ccc(Cl)cc2Cl)o1	?	1.8µM*	10µM*	-6	18%[38.3 µM]	-29%
CCN(CC(=O)NCc1ccc(F)cc1)C(=O)/C=C/c1ccco1	-2%	/	?	/	16%	/
S=c1nc(-c2csc3c2CCCC3)[nH][nH]1	8%	/	11µM*	/	2%	/
O=C(CN1CCCCC1)Nc1ccccc1NC(=O)CN1CCCCC1	-7%[46.1 µM]	-2%	1%	-3	18%[38.3 µM]	0%
CC(=O)/C(=N/Nc1cccc(Cl)c1)N1CCOCC1	?	-27%	13µM*	9	34%[38.3 µM]	-5%
CCN(CC)S(=O)(=O)c1ccc(C(=O)NCc2ccc3c(c2)OCO3)cc1	3%	/	?	/	2%	/
N=C1S/C(=C\c2ccc(-c3ccccc3C(=O)O)o2)C(=O)N1c1ccc2c(c1)OCO2	-9%	/	11µM*	/	6%	/
CCCCCN1N=C(C)CC1=O	0%	/	0.63µM*	/	2%	/
O=C(NC(=S)Nc1ccc(CN2CCOCC2)cc1)c1cccc([N+](=O)[O-])c1	11%	-28%	13µM*	/	20%	-3%
CC(=O)N1N=C(c2cccs2)CC1c1ccc(C)o1 (configuration not stated)	-11%	/	4%	/	2%	/
CCn1c(SCC(=O)NCCc2ccccc2)nnc1-c1ccco1	-2%[46.1 µM]	-22%	?	-2	-5%[38.3 µM]	-1%
CCN(CC)C(=O)c1cc2cc([N+](=O)[O-])ccc2s1	-9%[46.1 µM]	28µM*	-5%	-4	5%[38.3 µM]	2%
COC(=O)Nc1sc2c(c1C(N)=O)CCCCCC2	4%[46.1 µM]	14µM*	8.9µM*	-13	21%[38.3 µM]	2%
Nc1cc2nn(-c3ccccc3)nc2cc1Cl	5%	/	?	/	-12%	/
CN(C)c1ccc(C2=NOC(CN3C(=O)c4ccccc4S3(=O)=O)C2)cc1 (configuration not stated)	?	?	16µM*	5	0%[38.3 µM]	-2%
O=C(/C=C\c1ccc(-c2ccccc2)o1)c1ccccc1	-20%	?	4µM*	-17	15%	-18%
COC(=O)C1CCN(C(c2cc(OC)c(OC)c(OC)c2)c2sc3nc(C)nn3c2O)CC1 (configuration not stated)	-10%[46.1 µM]	-4%	-6%	6	13%[38.3 µM]	1%
O=C(CSc1ncnc2ccccc12)Nc1ccc2c(c1)OCCO2	3%	/	-3%	/	-1%	/
Cc1ccc(NC(=O)N/C=C/c2ccc(Cl)cc2)cc1	-8%[46.1 µM]	-14%	22µM*	8	-19%[38.3 µM]	-30%
